Source: PubChem BioAssay (NCI)
Compounds without any hit were thinned out: in the full panel of roughly 83,000, 20% have a hit.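 Method: cells in 96-well plates; compound added at one concentration; 48 h incubation; percent growth measured; values under 10 scored active.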 Active and inactive are the calls of the source.

Assays:
Assay in all cases: NCI-60 one-dose screen, 48 h (100 = growth as untreated, 0 = no growth, -100 = all killed)
Conditions in all cases: 10 µM unless noted
NCI-H23 lung = system: NCI-H23 lung
NCI-H226 lung = system: NCI-H226 lung
NCI-H322M lung = system: NCI-H322M lung
HOP-62 NSCLC = system: HOP-62 NSCLC
NCI-H460 lung = system: NCI-H460 lung
HOP-92 NSCLC = system: HOP-92 NSCLC
NCI-H522 lung = system: NCI-H522 lung
A549/ATCC NSCLC = system: A549/ATCC NSCLC
786-0 renal = system: 786-0 renal
COLO 205 colon = system: COLO 205 colon
DU-145 prostate = system: DU-145 prostate
K-562 leukemia = system: K-562 leukemia
MALME-3M melanoma = system: MALME-3M melanoma
MDA-MB-231 breast = system: MDA-MB-231 breast
RXF 393 renal = system: RXF 393 renal
SF-268 CNS = system: SF-268 CNS
SF-295 CNS = system: SF-295 CNS
SF-539 CNS = system: SF-539 CNS
UACC-257 melanoma = system: UACC-257 melanoma
M14 melanoma = system: M14 melanoma

Measured: growth

COc1cc(/C=C/C(=O)/C=C/c2cc(OC)c3c(c2OC)OCO3)c(OC)c2c1OCO2
active: NCI-H522 lung -15.5%
inactive: NCI-H23 lung 33.2% | NCI-H226 lung 73.9% | NCI-H322M lung 56.8% | HOP-62 NSCLC 72.8% | NCI-H460 lung 23.5% | HOP-92 NSCLC 74.1% | A549/ATCC NSCLC 55.1% | 786-0 renal 29% | COLO 205 colon 13.3% | DU-145 prostate 28.3% | K-562 leukemia 12.4% | MALME-3M melanoma 46.7% | MDA-MB-231 breast 46% | RXF 393 renal 16.6% | SF-268 CNS 48.7% | SF-295 CNS 89.7% | SF-539 CNS 29.4% | UACC-257 melanoma 54.1% | M14 melanoma 31.7%

COc1nc2ccc(C)cc2cc1-c1nc2c(cnn2-c2ccccc2)c(=O)[nH]1
inactive: NCI-H23 lung 80.5% | NCI-H226 lung 92% | NCI-H322M lung 95.9% | HOP-62 NSCLC 70.9% | NCI-H460 lung 80.3% | HOP-92 NSCLC 78.9% | NCI-H522 lung 56.5% | A549/ATCC NSCLC 84.3% | 786-0 renal 95.3% | COLO 205 colon 86.3% | DU-145 prostate 97.2% | K-562 leukemia 34.8% | MALME-3M melanoma 126% | MDA-MB-231 breast 103% | RXF 393 renal 89.4% | SF-268 CNS 93.8% | SF-295 CNS 90.9% | SF-539 CNS 99.9% | UACC-257 melanoma 86.4% | M14 melanoma 71%

c1ccc(-c2nc3nonc3nc2-c2ccccc2)cc1
inactive: NCI-H23 lung 52.4% | NCI-H226 lung 69.2% | NCI-H322M lung 81.7% | HOP-62 NSCLC 79% | NCI-H460 lung 62.8% | HOP-92 NSCLC 78% | NCI-H522 lung 49.2% | A549/ATCC NSCLC 76.7% | 786-0 renal 73.8% | COLO 205 colon 82.6% | DU-145 prostate 68.2% | K-562 leukemia 52.4% | MALME-3M melanoma 55.4% | MDA-MB-231 breast 43.9% | RXF 393 renal 51.1% | SF-268 CNS 62.9% | SF-295 CNS 72.3% | SF-539 CNS 79.1% | UACC-257 melanoma 63.3% | M14 melanoma 84.9%

NCCCNc1nc2ccccc2c2c(=O)c3cc(OC(F)(F)F)ccc3sc12
active: NCI-H460 lung -76.6% | NCI-H522 lung -14.4% | A549/ATCC NSCLC -43.3% | COLO 205 colon -52.7% | DU-145 prostate -10.7% | K-562 leukemia -34.7% | MDA-MB-231 breast -43.2% | SF-539 CNS -72% | M14 melanoma -26.4%
inactive: NCI-H23 lung 48.3% | NCI-H226 lung 85.7% | NCI-H322M lung 49.1% | HOP-62 NSCLC 51.6% | HOP-92 NSCLC 17.3% | 786-0 renal 57.5% | MALME-3M melanoma 80.9% | RXF 393 renal 60.7% | SF-268 CNS 51% | SF-295 CNS 33.4% | UACC-257 melanoma 104%

O=c1n(Cc2ccc3ccccc3c2)ccn1Cc1ccc2ccccc2c1
inactive: NCI-H23 lung 91% | NCI-H226 lung 91.5% | NCI-H322M lung 86.3% | HOP-62 NSCLC 66% | NCI-H460 lung 85.7% | HOP-92 NSCLC 83.1% | NCI-H522 lung 46.8% | A549/ATCC NSCLC 82.9% | 786-0 renal 95.8% | COLO 205 colon 96.1% | DU-145 prostate 100% | K-562 leukemia 106% | MALME-3M melanoma 91.8% | MDA-MB-231 breast 91.4% | RXF 393 renal 96.4% | SF-268 CNS 84.7% | SF-295 CNS 94.5% | SF-539 CNS 87.7% | UACC-257 melanoma 101% | M14 melanoma 93.3%

COc1ccc2c(c1)/C(=C/c1sc(=S)n(Cc3ccco3)c1O)C=N2
active: NCI-H460 lung 9.07%
inactive: NCI-H23 lung 51% | NCI-H226 lung 71.4% | NCI-H322M lung 89% | HOP-62 NSCLC 39.6% | HOP-92 NSCLC 77.5% | NCI-H522 lung 32.5% | A549/ATCC NSCLC 57.9% | 786-0 renal 46.2% | COLO 205 colon 25.4% | DU-145 prostate 33.5% | K-562 leukemia 15.8% | MALME-3M melanoma 49.1% | MDA-MB-231 breast 56.5% | RXF 393 renal 48.7% | SF-268 CNS 52.8% | SF-295 CNS 27.8% | SF-539 CNS 11.2% | UACC-257 melanoma 61.3% | M14 melanoma 11.8%

C#C[C@]1(O)CC[C@H]2[C@@H]3CC=C4c5sc(Nc6ccccc6)nc5CC[C@]4(C)[C@H]3CC[C@@]21C
inactive: NCI-H23 lung 39.1% | NCI-H226 lung 62.7% | NCI-H322M lung 48% | HOP-62 NSCLC 35.5% | NCI-H460 lung 20.5% | HOP-92 NSCLC 53.4% | NCI-H522 lung 43.3% | A549/ATCC NSCLC 52.9% | COLO 205 colon 10.1% | DU-145 prostate 16.2% | MALME-3M melanoma 25.8% | MDA-MB-231 breast 27.7% | SF-268 CNS 24.3% | UACC-257 melanoma 30.4%
active: 786-0 renal -36.5% | K-562 leukemia 9.63% | RXF 393 renal -53.1% | SF-295 CNS -56.4% | SF-539 CNS -51.1% | M14 melanoma 2.55%

Cc1ccc(S(=O)(=O)Oc2ccc(NC(=O)c3ccc(Cl)cc3)cc2)cc1
inactive: NCI-H23 lung 102% | NCI-H226 lung 109% | NCI-H322M lung 91% | HOP-62 NSCLC 91.1% | NCI-H460 lung 103% | HOP-92 NSCLC 102% | NCI-H522 lung 83.8% | A549/ATCC NSCLC 95% | 786-0 renal 91.1% | COLO 205 colon 113% | DU-145 prostate 105% | K-562 leukemia 92.8% | MALME-3M melanoma 100% | MDA-MB-231 breast 97% | RXF 393 renal 115% | SF-268 CNS 94.4% | SF-295 CNS 93.4% | SF-539 CNS 93.7% | UACC-257 melanoma 111% | M14 melanoma 94.3%

COc1cccc2c(=O)c3c(sc12)c(N1CCNCC1)nc1ccccc13
inactive: NCI-H23 lung 77.3% | NCI-H226 lung 88.2% | NCI-H322M lung 92.8% | HOP-62 NSCLC 81% | HOP-92 NSCLC 51.7% | NCI-H522 lung 77.2% | A549/ATCC NSCLC 48.6% | 786-0 renal 78.9% | COLO 205 colon 30.9% | DU-145 prostate 35.8% | MALME-3M melanoma 104% | MDA-MB-231 breast 53.1% | RXF 393 renal 79.7% | SF-268 CNS 87.9% | SF-295 CNS 102% | SF-539 CNS 69.6% | UACC-257 melanoma 101% | M14 melanoma 81.3%
active: NCI-H460 lung -55.1% | K-562 leukemia -25.9%

Nc1nc2ccccc2c2c(=O)c3cc(F)ccc3sc12
inactive: NCI-H23 lung 87.3% | NCI-H226 lung 94.5% | NCI-H322M lung 99.2% | HOP-62 NSCLC 108% | NCI-H460 lung 103% | HOP-92 NSCLC 80.8% | NCI-H522 lung 98.1% | A549/ATCC NSCLC 104% | 786-0 renal 97.4% | COLO 205 colon 110% | DU-145 prostate 104% | K-562 leukemia 107% | MALME-3M melanoma 96.5% | MDA-MB-231 breast 100% | RXF 393 renal 104% | SF-268 CNS 103% | SF-295 CNS 100% | SF-539 CNS 104% | UACC-257 melanoma 104% | M14 melanoma 99.6%

c1ccc(CO[C@H]2CO[C@H]3[C@@H]2OC[C@@H]3Oc2ccc(Nc3ncnc4ccsc34)cc2)cc1
inactive: NCI-H23 lung 62.6% | NCI-H226 lung 80.3% | NCI-H322M lung 93.1% | HOP-62 NSCLC 86.5% | NCI-H460 lung 84.5% | HOP-92 NSCLC 65% | NCI-H522 lung 70.4% | A549/ATCC NSCLC 81.7% | 786-0 renal 87.2% | COLO 205 colon 71.8% | DU-145 prostate 89% | K-562 leukemia 62.1% | MALME-3M melanoma 53.4% | MDA-MB-231 breast 71.7% | RXF 393 renal 83.1% | SF-268 CNS 78% | SF-295 CNS 63.3% | SF-539 CNS 73.1% | UACC-257 melanoma 78% | M14 melanoma 79.5%

CCOC(=O)Nc1ccc(-c2nc(-c3cccc(OCCN4CCOCC4)c3)c(-c3ccnc(Br)c3)[nH]2)cc1
active: 786-0 renal -5.12% | K-562 leukemia 1.64% | RXF 393 renal -25.9% | SF-295 CNS -53.9%
inactive: NCI-H23 lung 47.3% | NCI-H226 lung 56.3% | NCI-H322M lung 58% | HOP-62 NSCLC 50.8% | NCI-H460 lung 54.1% | HOP-92 NSCLC 54.1% | NCI-H522 lung 52% | A549/ATCC NSCLC 54.2% | COLO 205 colon 48.2% | DU-145 prostate 67.2% | MALME-3M melanoma 40.3% | MDA-MB-231 breast 46.2% | SF-268 CNS 62.3% | SF-539 CNS 23.4% | UACC-257 melanoma 60% | M14 melanoma 57.4%

CN1C(=C2C(=O)OC(C)(C)OC2=O)CCC1C(=O)NCc1ccc(Cl)cc1Cl (stereo not given)
inactive: NCI-H23 lung 97.9% | NCI-H226 lung 79.1% | NCI-H322M lung 107% | HOP-62 NSCLC 85.4% | NCI-H460 lung 100% | HOP-92 NSCLC 85.3% | NCI-H522 lung 54.2% | A549/ATCC NSCLC 79.5% | 786-0 renal 103% | COLO 205 colon 103% | DU-145 prostate 107% | K-562 leukemia 97.5% | MALME-3M melanoma 102% | MDA-MB-231 breast 99.5% | RXF 393 renal 108% | SF-268 CNS 101% | SF-295 CNS 96.4% | SF-539 CNS 96% | UACC-257 melanoma 87% | M14 melanoma 98.2%

CCN(CC)S(=O)(=O)c1ccc(NC(=O)CSc2nnc(C)n2-c2ccccc2)cc1
inactive: NCI-H23 lung 97.6% | NCI-H226 lung 95.3% | NCI-H322M lung 113% | HOP-62 NSCLC 104% | NCI-H460 lung 115% | HOP-92 NSCLC 76.9% | NCI-H522 lung 85.3% | A549/ATCC NSCLC 109% | 786-0 renal 109% | COLO 205 colon 112% | DU-145 prostate 120% | K-562 leukemia 88.5% | MALME-3M melanoma 132% | MDA-MB-231 breast 108% | RXF 393 renal 110% | SF-268 CNS 97.7% | SF-295 CNS 115% | SF-539 CNS 101% | UACC-257 melanoma 95.4% | M14 melanoma 116%

COc1ccc(-c2[nH]ncc2-c2cc3c(c(OC)c2)OCC(=O)N3)cc1
active: NCI-H460 lung 5.89% | NCI-H522 lung -47.2% | COLO 205 colon -24.9% | MDA-MB-231 breast 7.86% | RXF 393 renal -35.1% | SF-295 CNS 9.29% | SF-539 CNS -23.9%
inactive: NCI-H23 lung 30% | NCI-H226 lung 61.8% | NCI-H322M lung 43% | HOP-62 NSCLC 27.2% | HOP-92 NSCLC 63% | A549/ATCC NSCLC 35.2% | 786-0 renal 27% | DU-145 prostate 14.8% | K-562 leukemia 12.6% | MALME-3M melanoma 57.3% | SF-268 CNS 54% | UACC-257 melanoma 59.8% | M14 melanoma 11.6%
